# Compounds with a hit are over-represented: about 5.6% of the library has one in this group of screens.
# H9c2 protect: modulators protecting cardiomyocytes from myocardial damage; AID 588492; H9c2 cardiomyocytes, H2O2 injury protection, ATPLite, 2 h; protection from H2O2 cell death, % at 20 µM; 360,000 compounds, 0.63% hits;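 active = compounds giving at least 50% protection of heart cells from peroxide-induced death in the single-dose screen, raw or plate-pattern-corrected value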;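 note: 0% = DMSO wells with peroxide and 100% = DMSO wells without peroxide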
# ALR inh: blocks human ALR sulfhydryl oxidase activity; P55789; purified ALR, DTT oxidation, H2O2 HRP-luminol luminescence; inhibition, % (test concentration not listed); 290,000 compounds, 3.8% hits; AID 485317;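 active = mean replicate inhibition above about 79%, with every replicate also reaching it, limit read from the data; inconclusive = only one of the two criteria met; inactive = mean below limit and not every replicate reaching it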
# Target sequence (P55789 whole entry, looked up): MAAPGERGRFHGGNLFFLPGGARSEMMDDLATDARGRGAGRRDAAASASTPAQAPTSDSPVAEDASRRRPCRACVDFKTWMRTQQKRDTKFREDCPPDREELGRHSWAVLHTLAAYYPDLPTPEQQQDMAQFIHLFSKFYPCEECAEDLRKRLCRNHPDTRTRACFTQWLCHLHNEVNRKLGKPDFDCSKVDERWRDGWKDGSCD
# PHOSPHO1 block: PHOSPHO1 (human) inhibition; inhibition, % at 13.3 µM; Q8TCT1; AID 1565; recombinant PHOSPHO1, absorbance phosphatase assay; 290,000 compounds, 1.1% hits; in the data active = inhibition above about 60%
# Target sequence (Q8TCT1 whole entry, looked up): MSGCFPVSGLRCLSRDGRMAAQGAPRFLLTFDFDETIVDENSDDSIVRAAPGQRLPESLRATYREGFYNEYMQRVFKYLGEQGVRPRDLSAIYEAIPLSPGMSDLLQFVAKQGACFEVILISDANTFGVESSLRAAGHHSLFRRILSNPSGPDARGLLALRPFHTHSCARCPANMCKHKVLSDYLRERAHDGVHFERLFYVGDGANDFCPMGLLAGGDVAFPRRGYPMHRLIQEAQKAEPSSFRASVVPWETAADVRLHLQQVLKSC
# PfGluPho inh: PfG6PD (Plasmodium falciparum) enzyme inhibition. PfGluPho enzyme, NADPH resazurin-diaphorase fluorescence. inhibition, % at 20 µM. 350,000 compounds, 0.78% hits. AID 504690;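 active = inhibition reaching at least a set limit at 20 µM in the primary screen, cut at about 59% in these data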;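 note: 0% = DMSO wells with substrate and 100% = DMSO wells lacking glucose-6-phosphate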
# M18AAP inhibitor: blocks P. falciparum M18 aspartyl aminopeptidase; recombinant PfM18AAP, H-Glu-NHMec fluorogenic cleavage; inhibition, % at 7.35 µM; 290,000 compounds, 1.2% hits;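 active = inhibition above the campaign mean inhibition over all tested compounds plus 3 SD, cut at about 28% in these data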;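 note: 0% = plate median of test compound wells and 100% = 2 mM ZnCl2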
# An asterisk follows results filed as active; ? = inconclusive; nt = no result given.
SMILES,H9c2 protect,ALR inh,PHOSPHO1 block,PfGluPho inh,M18AAP inhibitor
COC(=O)Cc1ccc(NC(=S)NCCCN2CCOCC2)cc1,-2,-19,39,-20,2
CC1=NN(c2ccccc2)C(=O)/C1=C/c1cccc(C)c1,-2,94*,20,-4,10
CCN1CCc2c(sc(NC(=O)c3ccc(S(=O)(=O)N(C)c4ccccc4)cc3)c2C(=O)NC)C1,57*,-5,53,23,16
CCCC1CC(C)(C(=O)CSc2n[nH]c(-c3ccccc3)n2)OC1=O (stereo unspecified),2,7,60*,11,-7
O=C(Nc1ccc(O)cc1)c1cccc(Oc2ccc([N+](=O)[O-])cc2)c1,-15,99*,8,-6,1
COc1cc(OC)c2c(-c3cccc(-c4ccc(F)c(Cl)c4)c3)cc(=O)oc2c1,-10,nt,nt,14,nt
COc1ccc(CC(N)c2csc(NC(=O)c3cc(C(C)(C)C)oc3C)n2)cc1 (stereo unspecified),-29,nt,nt,nt,nt
Cc1ccsc1/C=C/C1=Cc2c(sc(NC(=O)CSc3n[nH]c(N)n3)c2C#N)C(C)(C)C1,8,nt,80*,16,27
COc1ccc(-n2c(SCC(=O)Nc3cccc4ccccc34)nc(O)cc2=O)cc1,-2,99*,12,7,-1
CN(C)c1ccc(NC(=O)Oc2ccccc2)cc1,-5,97*,39,26,13
Cc1c(C(=O)Nc2c(C)n(C)n(-c3ccccc3)c2=O)oc2ccc(Cl)cc12,-3,4,71*,-2,1
CN(C)c1ccc(/C=C/c2cc[n+]([O-])cc2)cc1,nt,99*,16,nt,6
CCCCOc1ccc(CSC(CC(=O)O)C(=O)O)cc1 (stereo unspecified),8,20,6,-24,-1
Cc1ccc2c(c1)c1nnc(SCC(=O)Nc3ccc(N(C)C)cc3)nc1n2CC(=O)O,-6,100*,29,44,18
COc1ccccc1CCNC(=O)C(=O)NCC1OCCN1C(=O)c1ccc(Cl)cc1 (stereo unspecified),9,0,58,-7,-3
CC(=O)Nc1ccc(NC(=O)CSc2nc3nc(-c4cccs4)cc(C(F)(F)F)c3c(=O)[nH]2)cc1,25,99*,-20,-18,0
O=C(c1ccco1)[C@@H]1[C@@H]2C(=O)N(c3ccc(F)cc3)C(=O)[C@@H]2C2c3ccccc3C=CN21 (stereo partly specified),nt,4,55,nt,19
CC[C@@]1(C(=O)OC)N[C@H](CN(C)C(=O)COc2ccccc2)[C@@H]2C(=O)N(Cc3ccccc3)C(=O)[C@@H]21,3,nt,nt,-16,nt
Nc1c(C(=O)NCC2CCCO2)sc(=S)n1-c1ccccc1 (stereo unspecified),6,85*,41,43,-13
COC(=O)/C(=C/c1c[nH]c2ccccc12)NC(C)=O,0,30,7,4,0
CN(C)c1ccc(CN2CCC(C(=O)NC(c3ccc(Cl)cc3)c3cnccn3)CC2)cc1 (stereo unspecified),2,nt,nt,nt,nt
O=C(CSc1nnc(-c2cccnc2)n1-c1ccccc1)N1CCN(c2ccc(F)cc2)CC1,9,39,26,6,-2
Cc1cc(C)c2c(N)c(C(=O)c3cccc(Cl)c3)sc2n1,20,nt,1,1,4
C(=N\Nc1nn[nH]n1)/c1ccccc1,-4,7,71*,10,24
CCOC(=O)C1=C(CS(=O)(=O)c2ccc(F)cc2)NC(=O)NC1c1cc(OC)c(O)c(OC)c1 (stereo unspecified),-3,-11,-28,12,12
SMILES,H9c2 protect,ALR inh,PHOSPHO1 block,PfGluPho inh,M18AAP inhibitor
O=c1c(-c2nn[nH]n2)coc2ccc(Cl)cc12,11,1,53,-8,22
NNC(=S)Nc1cccc(-c2n[nH]c(=S)o2)c1,-2,98*,-112,-1,10
CCOC(=O)C1(C)/C(=N/Nc2ccccc2)C(=O)C(=O)N1c1ccccc1 (stereo unspecified),13,66,99*,0,-7
CCOC(=O)c1c(-c2ccccc2)csc1NC(=O)CCN1CCOCC1,3,3,11,5,1
CCC1C(=O)N=C(SCC(=O)Nc2nc3ccccc3s2)NC1=O (stereo unspecified),4,99*,-5,-4,-2
CCCCC[C@@H](O)c1cc2ccccc2c(=O)o1,-5,4,nt,-5,nt
COc1ccc(NC2CC(=O)N(C(C)C)C2=O)cc1 (stereo unspecified),7,9,0,17,-2
COc1cc(C(=O)NCCc2ccc(S(N)(=O)=O)cc2)ccc1OCc1c(C)noc1C,16,-1,nt,-2,nt
CCCCCCCCCn1c2c(c(=N)c3c1CCC3)CCC2,-20,-24,17,-20,-5
CCOc1ccc(OCCn2c(=S)[nH]c3c(N)ncnc32)cc1,4,91*,48,47,17
CCCCCCN1C=CC=C/C1=C/C=C(C#N)C#N,-3,87*,-3,28,7
CCOC(=O)c1cccc(NC(=O)CSc2nc3ccccc3c(=O)n2CCOC)c1,69*,2,1,9,2
Cc1ccc(S(=O)(=O)CCC(=O)NC2CCCC2)cc1,-3,66,8,0,-9
CC(C)(C)C(=O)c1sc(Nc2ccccc2)nc1N,-10,97*,-3,10,-7
CCN(CC)CCn1c2c(c(SCC(=O)Nc3ccc4c(c3)OCCO4)nc1=O)CCC2,3,-353,nt,-6,nt
CC(=O)Nc1ccccc1-c1ccccc1[N+](=O)[O-],-3,nt,nt,-6,nt
CCN(CC)C(=O)[C@H]1C[C@H](CC(=O)NCCc2ccccn2)C(=O)N2CCc3c([nH]c4cc(CCC(=O)N(C)C)ccc34)[C@]12C,10,nt,nt,4,nt
COc1cc2ccnc(C=NO)c2cc1OC,16,nt,nt,-5,nt
COc1cc(OC)c(NC(C)C(=O)NCc2ccccc2)cc1Cl (stereo unspecified),5,94*,2,5,-2
Oc1ccccc1C(=S)N1CCN(C(=S)c2ccccc2O)CC1,4,0,-24,32,29*
Cc1ccc(-c2nnc(NCc3nc4ccccc4[nH]3)c3ccccc23)cc1S(=O)(=O)N1CCOCC1,86*,-4,7,10,7
COc1ccc(C2=CC3=C(Br)C(=O)C(C)(O)C(=O)C3=CO2)cc1 (stereo unspecified),7,90*,0,22,nt
CCCc1c(O)nc(SCC(=O)N2CCCCC2)[nH]c1=O,3,88*,-18,1,0
C=CCn1c(CSc2nc3ccccc3s2)nnc1SCC(=O)OCC,3,nt,17,14,-16
CN(C)S(=O)(=O)c1cccc(C(=O)Nc2cc3c(cc2C(=O)O)OCCCO3)c1,-7,7,33,-12,2
SMILES,H9c2 protect,ALR inh,PHOSPHO1 block,PfGluPho inh,M18AAP inhibitor
CCOc1ccc(NCc2cccn2-c2nnc(N3CCC(C(=O)NCCCN4C(C)CCCC4C)CC3)s2)cc1 (stereo unspecified),-2,99*,38,-6,1
CCN1CC(c2ccccc2)C(c2ccc(Cl)cc2)=N1 (stereo unspecified),-6,95*,-5,-2,-4
Cc1cc(S(=O)(=O)Nc2ccc(N3CCOCC3)cc2)ccc1Br,-11,75,23,-1,5
CCOC(=O)c1cc(-c2ccc(/C=N\n3cnnc3)o2)ccc1Cl,67*,1,13,3,14
CCC(C)[C@@H](CN)NCC1(c2ccccc2)CC1 (stereo partly specified),-1,0,nt,7,nt
O=C(CSc1nnc(-c2cc3ccccc3cc2O)n1Cc1ccco1)c1ccc(F)cc1,-8,-1,81*,-1,8
